# Measured values: the supplement of paper PMC4466140
# How the values were obtained:
# Assay in all cases: SPOT peptide array binding signal intensity (averaged, normalized) (arbitrary units (background-subtracted, floor 0; scale differs between SH3 domains)); higher = stronger binding of the SH3 domain to the peptide
# AgAbp1 = molecular target: AgAbp1
# Procedure, shortened: (§1)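 To measure binding, SH3 domains from four yeast species were fused to GST, expressed in E. coli BL21(DE3) and purified on glutathione Sepharose. Each domain was incubated at 10 μg/ml overnight at 4°C on cellulose membranes with synthetic 15-mer peptides whose cysteines were replaced by serines. Anti-GST antibody, an HRP anti-mouse secondary and luminol were used for detection, and images were quantified with Genespotter. Reported binding signal is normalized, background-subtracted spot intensity averaged over replicates, in arbitrary units that differ between domains.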
# AgBbc1 = molecular target: AgBbc1
# Procedure, shortened: as §1
# AgBem1-D1 = molecular target: AgBem1-D1
# Procedure, shortened: as §1
# AgBzz1-D1 = molecular target: AgBzz1-D1
# Procedure, shortened: as §1
# AgBzz1-D2 = molecular target: AgBzz1-D2
# Procedure, shortened: as §1
# AgCyk3 = molecular target: AgCyk3
# Procedure, shortened: as §1
# AgFus1 = molecular target: AgFus1
# Procedure, shortened: as §1
# AgHof1 = molecular target: AgHof1
# Procedure, shortened: as §1
# AgHse1 = molecular target: AgHse1
# Procedure, shortened: as §1
# AgLsb1 = molecular target: AgLsb1
# Procedure, shortened: as §1
# AgLsb4 = molecular target: AgLsb4
# Procedure, shortened: as §1
# AgMyo5 = molecular target: AgMyo5
# Procedure, shortened: as §1
# AgNbp2 = molecular target: AgNbp2
# Procedure, shortened: as §1
# AgRvs167 = molecular target: AgRvs167
# Procedure, shortened: as §1
# AgSho1 = molecular target: AgSho1
# Procedure, shortened: as §1
# AgSla1-D1-D2 = molecular target: AgSla1-D1-D2
# Procedure, shortened: as §1
# AgSla1-D3 = molecular target: AgSla1-D3
# Procedure, shortened: as §1
# CaAbp1-D1 = molecular target: CaAbp1-D1
# Procedure, shortened: as §1
# CaAbp1-D2 = molecular target: CaAbp1-D2
# Procedure, shortened: as §1
# CaBbc1 = molecular target: CaBbc1
# Procedure, shortened: as §1
# CaBem1-D1 = molecular target: CaBem1-D1
# Procedure, shortened: as §1
# CaBzz1-D1 = molecular target: CaBzz1-D1
# Procedure, shortened: as §1
# CaBzz1-D2 = molecular target: CaBzz1-D2
# Procedure, shortened: as §1
# CaCyk3 = molecular target: CaCyk3
# Procedure, shortened: as §1
# CaFus1 = molecular target: CaFus1
# Procedure, shortened: as §1
# CaHof1 = molecular target: CaHof1
# Procedure, shortened: as §1
# CaHse1 = molecular target: CaHse1
# Procedure, shortened: as §1
# CaLsb1 = molecular target: CaLsb1
# Procedure, shortened: as §1
# CaLsb4 = molecular target: CaLsb4
# Procedure, shortened: as §1
# CaMyo5 = molecular target: CaMyo5
# Procedure, shortened: as §1
# CaNbp2 = molecular target: CaNbp2
# Procedure, shortened: as §1
# CaRvs167 = molecular target: CaRvs167
# Procedure, shortened: as §1
# CaRvs167-3 = molecular target: CaRvs167-3
# Procedure, shortened: as §1
# CaSho1 = molecular target: CaSho1
# Procedure, shortened: as §1
# CaSla1-D1-D2 = molecular target: CaSla1-D1-D2
# Procedure, shortened: as §1
# CaSla1-D3 = molecular target: CaSla1-D3
# Procedure, shortened: as §1
# ScAbp1 = molecular target: ScAbp1
# Procedure, shortened: as §1
# ScBbc1 = molecular target: ScBbc1
# Procedure, shortened: as §1
# ScBem1-D1 = molecular target: ScBem1-D1
# Procedure, shortened: as §1
# ScBzz1-D1 = molecular target: ScBzz1-D1
# Procedure, shortened: as §1
# ScBzz1-D2 = molecular target: ScBzz1-D2
# Procedure, shortened: as §1
# ScCyk3 = molecular target: ScCyk3
# Procedure, shortened: as §1
# ScFus1 = molecular target: ScFus1
# Procedure, shortened: as §1
# ScHof1 = molecular target: ScHof1
# Procedure, shortened: as §1
# ScHse1 = molecular target: ScHse1
# Procedure, shortened: as §1
# ScLsb1 = molecular target: ScLsb1
# Procedure, shortened: as §1
# ScLsb2 = molecular target: ScLsb2
# Procedure, shortened: as §1
# ScLsb3 = molecular target: ScLsb3
# Procedure, shortened: as §1
# ScLsb4 = molecular target: ScLsb4
# Procedure, shortened: as §1
# ScMyo3 = molecular target: ScMyo3
# Procedure, shortened: as §1
# ScMyo5 = molecular target: ScMyo5
# Procedure, shortened: as §1
# ScNbp2 = molecular target: ScNbp2
# Procedure, shortened: as §1
# ScPex13 = molecular target: ScPex13
# Procedure, shortened: as §1
# ScRvs167 = molecular target: ScRvs167
# Procedure, shortened: as §1
# ScSho1 = molecular target: ScSho1
# Procedure, shortened: as §1
# ScSla1-D1-D2 = molecular target: ScSla1-D1-D2
# Procedure, shortened: as §1
# ScSla1-D3 = molecular target: ScSla1-D3
# Procedure, shortened: as §1
# SpAbp1-D1 = molecular target: SpAbp1-D1
# Procedure, shortened: as §1
# SpBbc1 = molecular target: SpBbc1
# Procedure, shortened: as §1
# SpBzz1-D1 = molecular target: SpBzz1-D1
# Procedure, shortened: as §1
binder,measurement,setting,value
LRWRHKFFLPAIAAI,SPOT peptide array binding signal intensity,AgAbp1,73
same,SPOT peptide array binding signal intensity,AgBbc1,14.2
same,SPOT peptide array binding signal intensity,AgBem1-D1,52.5
same,SPOT peptide array binding signal intensity,AgBzz1-D1,≤ 0
same,SPOT peptide array binding signal intensity,AgBzz1-D2,≤ 0
same,SPOT peptide array binding signal intensity,AgCyk3,0.5
same,SPOT peptide array binding signal intensity,AgFus1,299
same,SPOT peptide array binding signal intensity,AgHof1,9.38
same,SPOT peptide array binding signal intensity,AgHse1,979
same,SPOT peptide array binding signal intensity,AgLsb1,≤ 0
same,SPOT peptide array binding signal intensity,AgLsb4,18.8
same,SPOT peptide array binding signal intensity,AgMyo5,≤ 0
same,SPOT peptide array binding signal intensity,AgNbp2,14.8
same,SPOT peptide array binding signal intensity,AgRvs167,1.17
same,SPOT peptide array binding signal intensity,AgSho1,32
same,SPOT peptide array binding signal intensity,AgSla1-D1-D2,2.5
same,SPOT peptide array binding signal intensity,AgSla1-D3,2.25
same,SPOT peptide array binding signal intensity,CaAbp1-D1,312
same,SPOT peptide array binding signal intensity,CaAbp1-D2,422
same,SPOT peptide array binding signal intensity,CaBbc1,13
same,SPOT peptide array binding signal intensity,CaBem1-D1,4.5
same,SPOT peptide array binding signal intensity,CaBzz1-D1,23.2
same,SPOT peptide array binding signal intensity,CaBzz1-D2,0.25
same,SPOT peptide array binding signal intensity,CaCyk3,1.5
same,SPOT peptide array binding signal intensity,CaFus1,728
same,SPOT peptide array binding signal intensity,CaHof1,≤ 0
same,SPOT peptide array binding signal intensity,CaHse1,28.5
same,SPOT peptide array binding signal intensity,CaLsb1,0.25
same,SPOT peptide array binding signal intensity,CaLsb4,2.5
same,SPOT peptide array binding signal intensity,CaMyo5,4
same,SPOT peptide array binding signal intensity,CaNbp2,116
same,SPOT peptide array binding signal intensity,CaRvs167,12.8
same,SPOT peptide array binding signal intensity,CaRvs167-3,24
same,SPOT peptide array binding signal intensity,CaSho1,228
same,SPOT peptide array binding signal intensity,CaSla1-D1-D2,≤ 0
same,SPOT peptide array binding signal intensity,CaSla1-D3,3.12
same,SPOT peptide array binding signal intensity,ScAbp1,53.5
same,SPOT peptide array binding signal intensity,ScBbc1,0.875
same,SPOT peptide array binding signal intensity,ScBem1-D1,9.5
same,SPOT peptide array binding signal intensity,ScBzz1-D1,4.5
same,SPOT peptide array binding signal intensity,ScBzz1-D2,14.2
same,SPOT peptide array binding signal intensity,ScCyk3,18.5
same,SPOT peptide array binding signal intensity,ScFus1,209
same,SPOT peptide array binding signal intensity,ScHof1,1.25
same,SPOT peptide array binding signal intensity,ScHse1,1040
same,SPOT peptide array binding signal intensity,ScLsb1,0.25
same,SPOT peptide array binding signal intensity,ScLsb2,≤ 0
same,SPOT peptide array binding signal intensity,ScLsb3,≤ 0
same,SPOT peptide array binding signal intensity,ScLsb4,4.25
same,SPOT peptide array binding signal intensity,ScMyo3,≤ 0
same,SPOT peptide array binding signal intensity,ScMyo5,≤ 0
same,SPOT peptide array binding signal intensity,ScNbp2,20.2
same,SPOT peptide array binding signal intensity,ScPex13,≤ 0
same,SPOT peptide array binding signal intensity,ScRvs167,1.5
same,SPOT peptide array binding signal intensity,ScSho1,759
same,SPOT peptide array binding signal intensity,ScSla1-D1-D2,≤ 0
same,SPOT peptide array binding signal intensity,ScSla1-D3,≤ 0
same,SPOT peptide array binding signal intensity,SpAbp1-D1,166
same,SPOT peptide array binding signal intensity,SpBbc1,1.75
same,SPOT peptide array binding signal intensity,SpBzz1-D1,≤ 0
